From PubChem BioAssay (NCATS)
Several values for one entry are separate records, joined by “and”; a condition that tells them apart may be missing. Equal entries are not always repeated. Results filed as inconclusive are left out. A structure can be active in one record and inactive in another. Activity calls are given as the source filed them. Calls follow the shape of the dose curve; as a rule, active = well fitted inhibition curve with a large enough effect; inconclusive = small, poorly fitted or top-dose-only effect; inactive = flat fitted curve, though single readings scatter.

Biological target: Phospholipid hydroperoxide glutathione peroxidase GPX4 (Homo sapiens) (UniProt P36969)
Test: Primary qHTS Assay for Inhibitors of Recombinant Selenoprotein Glutathione Peroxidase 4 (GPX4) (AID 1845192); also: nearly all actives have a fitted effect of over 65% in size
Conditions: recombinant GPX4, GR-coupled NADPH fluorescence, 15 min; series mostly up to 50 µM; activity change, negative = inhibition: at the top concentration
Text: Assay Provider: Elias S.J. Arner MD PhD.
Department of Medical Biochemistry and Biophysics
Karolinska Institutet, Solna, Stockholm, Sweden
Selenoprotein glutathione peroxidases (GPX), like the ubiquitously expressed GPX1 and the ferroptosis modulator GPX4, enact their antioxidant activities by reducing hydroperoxides using glutathione. […] GPX1 and GPX4 inhibitors have thus shown promise as anti-cancer agents. Existing inhibitors are often promiscuous, or modulate GPX activity only indirectly, so novel direct inhibitors identified through screening against GPX1 and GPX4 could be valuable. Here, we developed optimized glutathione reductase (GR)-coupled GPX assays for the biochemical high-throughput screen (HTS) of almost 12,000 compounds with known mechanisms of action. Initial hits were triaged using a GR counter-screen, assessed for isoform specificity using a separate GPX2 assay, and were assessed for general selenocysteine-targeting activity using a thioredoxin reductase (TXNRD1) assay. With this suite of assays, we identified novel GPX1/GPX2- and GPX4-specific inhibitors and can here present a validated pipeline for future discovery research for selenoprotein-targeting agents.
SEQUENCE No. (e.g., 1, 2, 3, etc.); […] (e.g., Cells, Incubation, Reagent, etc.); VALUE; DESCRIPTION.
1; Reagent 1; 3 uL; 333.33 nM GPx4 enzyme or no enzyme control in 1536-well, black, solid Greiner assay plate.
2; Compound; 25 nL; Kalypsis pin tool (Wako USA) equipped with a 1536-well pin head.
3; Incubation; 30 min; room temperature.
4; Reagent 2; 1 uL; 500 nM GR, 5 mM GSH, 2.5 mM NADPH solution
5; Reagent 3; 1 uL; 2.5 mM CHP in 50% EtOH.
6; Detection; Fluorescence; ViewLux microplate reader, excitation 340 nm and emission 450 nm.
7; Incubation; 15 min; room temperature.
8; Detection; Fluorescence; ViewLux microplate reader, excitation 340 nm and emission 450 nm.
NOTES (numbers refer to Sequence numbers above)
1. 3 µL of 333.33 nM GPX4 and 0.016% BSA in assay buffer (50 mM Tris-HCl, 2 mM EDTA (pH 7.5), 150 mM NaCl) was added to columns 3-48 of 1536-well plates using a BioRAPTR Flying Reagent Dispenser (Let's Go Robotics (LGR), Carlsbad, CA). A no-enzyme control (0.01% BSA in TES assay buffer) was added to columns 1-2.
2. 25 nL, library and DMSO controls were added to each well with a pin tool (Kalypsys).
3. The assay plates were incubated for 30 minutes at room temperature.
4. 1 µL of master mix (500 nM glutathione reductase (GR), 5 mM reduced glutathione (GSH), 2.5 mM NADPH in assay buffer) was added.
5. 1 µL of cumene hydroperoxide (CHP) ([2.5 mM] in 50% EtOH) was then added within 5 minutes to initiate the reaction. Final concentrations were: 200 nM GPX4, 1 mM GSH, 0.5 mM CHP, 0.5 mM NADPH, 100 nM GR, 0.01% BSA.
6. Initial fluorescence readout (t=0) at 340/450 nm was measured using a ViewLux multimodal detector (PerkinElmer, Waltham, MA).
8. Endpoint fluorescence readout (t=15) at 340/450 nm was measured 15 min after room temperature incubation.
% is scaled to controls: 0 for no effect and ±100 for the full control effect; potency is read from the fitted curve at half-maximal effect.

Phospholipid hydroperoxide glutathione peroxidase GPX4 (Homo sapiens), sequence (P36969 whole entry, looked up): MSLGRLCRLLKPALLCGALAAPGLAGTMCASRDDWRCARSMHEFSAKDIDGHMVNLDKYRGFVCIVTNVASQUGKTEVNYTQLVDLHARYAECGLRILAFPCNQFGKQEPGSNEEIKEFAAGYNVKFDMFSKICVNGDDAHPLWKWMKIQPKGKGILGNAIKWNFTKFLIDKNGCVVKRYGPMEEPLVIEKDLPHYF

Compound | activity change, negative = inhibition | outcome | Potency
COc1cc2ncnc(Nc3ccc(F)c(Cl)c3)c2cc1O | -12.1% (inactive) | – | –
Fc1ccc2c(CCNCc3cccc(OCC(F)(F)C(F)F)c3)c[nH]c2c1 | 6.19% (inactive) | – | –
CNc1ccc([N+](=O)[O-])c(Nc2ccc3[nH]ncc3c2)n1 | -13.3% (inactive) | – | –
C=C1C(=O)OC2/C=C(\C)CC/C=C(\C=O)C(OC)C(OC(=O)C(C)CC)C12 (stereo not given) | -8% [at 27.8 µM] (inactive) | – | –
C=C1C(=O)O[C@@H]2C=C(COC(C)=O)CC/C=C(\CO)CC[C@@H]12 | – | inactive [at 27.8 µM] | –
COc1ccc(-n2c(SCCCN3C(=O)c4cccc5cccc(c45)C3=O)nnc2-c2ccncc2)cc1 | 7.01% (inactive) | – | –
C=CC(=O)Nc1cccc(Nc2nc(Nc3ccc(OCCOC)cc3)ncc2F)c1 | 4.52% (inactive) | – | –
CCCCCCCOc1cc2c(cc1/C(C)=C/c1ccc(C(=O)O)cc1)C(C)(C)CCS2(=O)=O | -27% (inactive) | – | –
Cc1onc(-c2ccccc2)c1C(=O)N1CCN(c2ccc([N+](=O)[O-])cc2Cl)CC1 | -11.2% (inactive) | – | –
COc1ccc(CCc2nc3cc(-c4c(C)noc4C)ccc3n2CC(C)N2CCOCC2)cc1Cl (stereo not given) | -3.72% (inactive) | – | –
CC(=O)Nc1cccc(-c2csc(Nc3cc(C)ccn3)n2)c1 | -7.97% (inactive) | – | –
O=C(Nc1cccnn1)N1CCN(c2nccc(-c3ccc(F)c(F)c3)n2)CC1 | 4.31% [at 100 µM] (inactive) | – | –
COC1CC(O[C@H]2CC[C@]3(C)C4CC[C@]5(C)C(C6=CC(=O)OC6)=CCC56OC46CC[C@@H]3C2)OC(C)C1O[C@@H]1O[C@H](CO[C@@H]2O[C@H](CO)[C@@H](O)[C@H](O)[C@H]2O)[C@@H](O)[C@H](O)[C@H]1O (stereo not given in full) | -2.04% [at 15.3 µM] (inactive) | – | –
COc1c(F)cccc1C(=O)N1C[C@@H](C)CC[C@H]1CNc1ccc(Br)cn1 | 3.26% (inactive) | – | –
Cc1ccc(S(=O)(=O)NCc2ccc(C(=O)NCCN(Cc3ccccc3)C(C)C)cc2)cc1 | -14.4% (inactive) | – | –
C=C[C@]1(C)C[C@H](O)[C@H]2C(=C)C(=O)O[C@@H]2[C@H]1C(=C)CO | – | inactive | –
CNCc1cc(-c2ccccc2F)n(S(=O)(=O)c2cccnc2)c1 | – | – | inactive
COC1C(OC(=O)/C=C/C=C/C=C/C=C/C(=O)O)CCC2(CO2)C1C1(C)OC1CC=C(C)C (stereo not given) | -23.6% [at 27.8 µM] (inactive) | – | –
CC(C)C[C@@H]1NC(=O)[C@@H](Cc2ccccc2)NC(=O)C(CCCCCC(=O)C2CO2)NC(=O)[C@@H]2CCCCN2C1=O (stereo not given in full) | -5.14% [at 27.8 µM] (inactive) | – | –
CCc1c(Cl)c(O)c(Cl)c(O)c1C(=O)O[C@H]1[C@H](O)[C@H](OC)[C@H](OC/C2=C\C=C\C[C@H](O)/C(C)=C\[C@H](CC)[C@@H](O[C@@H]3OC(C)(C)[C@@H](OC(=O)C(C)C)[C@H](O)[C@@H]3O)/C(C)=C/C(C)=C/C[C@@H]([C@@H](C)O)OC2=O)O[C@@H]1C | – | – | inactive and 5.01 µM (active)

Compound | activity change, negative = inhibition | outcome | Potency
NCC1CCN(c2nccc(-c3ccc4ccccc4c3)n2)CC1 | 1.25% (inactive) | – | –
COc1cc([C@H]2O[C@H](c3cc(OC)c4c(c3)OCO4)[C@H](C)[C@H]2C)cc(OC)c1OC | 1.99% [at 27.8 µM] (inactive) | – | –
Cc1cc(F)c(C(=O)Nc2cccc(-c3nncn3C(C)C)n2)cc1-n1cnc(C2CC2)c1 | -16.8% [at 27.8 µM] (inactive) | – | –
Fc1ccc(N2CCCCC2)c(NC(=S)c2ccncc2)c1 | -11.3% (inactive) | – | –
COC1CC(O[C@H]2CC[C@]3(C)C4CC[C@@]5(C)C(=O)[C@]4(CC[C@@H]3C2)CC[C@@H]5C2=CC(=O)OC2)OC(C)C1OC1OC(COC2OC(CO)C(O)C(O)C2O)C(O)C(O)C1O (stereo not given in full) | 3.7% [at 15.3 µM] (inactive) | – | –
C=C1C(=O)O[C@H]2C3=C(C)CCC[C@]3(C)C(=O)C[C@@H]12 | – | inactive | –
COC(=O)c1ccc2c(c1)nc(NC(=O)c1ccccc1)n2CCCc1ccccc1 | 14.9% (inactive) | – | –
CC1(S(=O)(=O)O)CC(=O)c2ccccc2C1=O (stereo not given) | – | – | 891 nM (active)
C=C(NC(=O)C(=C)NC(=O)c1csc(C2=NC3c4csc(n4)C4NC(=O)c5csc(n5)C(C(C)(O)C(C)O)NC(=O)C5CSC(=N5)/C(=C/C)NC(=O)C(C(C)O)NC(=O)c5csc(n5)C3(CC2)NC(=O)C(C)NC(=O)C(=C)NC(=O)C(C)NC(=O)C(C(C)CC)NC2C=Cc3c(C(C)O)cc(nc3C2O)C(=O)OC4C)n1)C(N)=O (stereo not given) | -17.8% (inactive) | – | –
COC(=O)CC[C@@H](C)C1CCC2C3CCC4C[C@H](OC(C)=O)CCC4(C)C3C[C@H](O)C21C (stereo not given in full) | – | inactive | –
CC(=O)NC(C(=O)O[C@H]1CCC(C)(C)[C@@H]2CC=C3C(=O)OCC3(O)[C@@]12C)C(C)C (stereo not given in full) | -1.41% [at 27.8 µM] (inactive) | – | –
CC(C)(C)Oc1ccc(OCC2Cc3ccccc3CN2C(=O)c2cccc3ccccc23)cc1 (stereo not given) | -3.27% (inactive) | – | –
CCn1c2ccccc2c2cc(Nc3ccnc(NCCCN4CCOCC4)n3)ccc21 | -16.1% (inactive) | – | –
CC1(C)CC[C@]23CO[C@@]4(CCC5[C@@]6(C)CC[C@H](O[C@@H]7OC[C@H](O[C@@H]8O[C@H](CO)[C@@H](O)[C@H](O)[C@H]8O[C@@H]8OC[C@@H](O)[C@H](O)[C@H]8O)[C@H](O)[C@H]7O)[C@@](C)(CO)C6CC[C@@]5(C)[C@]4(C)CC2=O)[C@@H]3C1 (stereo not given in full) | -4.92% [at 15.3 µM] (inactive) | – | –
CNC(=O)[C@@H](c1ccccc1)N1CCc2cc(OC)c(OC)cc2[C@@H]1CCc1ccc(C(F)(F)F)cc1 | -15.7% (inactive) | – | –
C=C1/C(=C/C=C2\CCC[C@]3(C)[C@@H]([C@H](C)CC[C@@H](O)C(C)(C)O)CC[C@@H]23)C[C@@H](O)C[C@@H]1O | -28.5% (inactive) | – | –
CC(C)[C@@H](c1ccc(C(F)(F)F)cc1CN(Cc1cc(C(F)(F)F)cc(C(F)(F)F)c1)c1nnn(C)n1)N1CCC(C(=O)O)CC1 | -1.44% (inactive) | – | –
C=CC(=O)Nc1ccc(CN2C(=O)N(c3cc(OC)cc(OC)c3)Cc3cnc(Nc4ccc(N5CCN(C)CC5)cc4)nc32)cc1 | 2.5% (inactive) | – | –
CN(C)CC#CCCC(=O)C(O)(c1ccccc1)C1CCC1 (stereo not given) | – | inactive | –
C[C@@H]1CC[C@@]23CC[C@]4(C)[C@@](C=CC5[C@@]6(C)CC[C@H](O)C(C)(C)C6CC[C@]54C)(OC2=O)C3[C@H]1C (stereo not given in full) | -6.4% [at 27.8 µM] (inactive) | – | –
